Screening results deposited in PubChem BioAssay by National Center for Advancing Translational Sciences (NCATS).
D1 antagonist: Antagonist of Human D 1 Dopamine Receptor: qHTS. HEK293 TREx D1 cells, calcium flux, dopamine EC80; hits give low values. activity change, negative = inhibition, % at 10 µM. hit rate 3.2% among 360,000. D(1A) dopamine receptor (Homo sapiens), P21728. AID 504652, 2011; in the data active means activity change below about -30%; further: on the % scale 0 is the no-effect control and ±100 the full control effect
Target sequence (P21728 whole entry, looked up): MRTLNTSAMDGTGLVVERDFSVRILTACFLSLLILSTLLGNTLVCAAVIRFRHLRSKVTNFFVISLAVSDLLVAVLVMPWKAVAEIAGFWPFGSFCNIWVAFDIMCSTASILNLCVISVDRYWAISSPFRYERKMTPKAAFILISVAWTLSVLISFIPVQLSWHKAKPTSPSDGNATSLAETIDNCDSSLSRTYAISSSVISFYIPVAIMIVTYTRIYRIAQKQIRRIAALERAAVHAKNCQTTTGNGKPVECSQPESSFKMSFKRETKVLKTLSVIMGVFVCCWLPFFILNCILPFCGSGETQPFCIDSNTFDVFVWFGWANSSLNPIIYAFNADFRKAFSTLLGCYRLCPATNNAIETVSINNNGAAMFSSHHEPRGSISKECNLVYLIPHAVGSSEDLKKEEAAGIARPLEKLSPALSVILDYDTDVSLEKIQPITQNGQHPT
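Calcium flux readout: force-coupled, inducible Hek293 Trex D1 line, cells induced overnight at 30 C with tetracycline, dye-loaded 30–90 min at RT. Antagonism scored against EC80 dopamine challenge given 180 s after compound.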
D3 ag: qHTS of D3 Dopamine Receptor Agonist: qHTS; D(3) dopamine receptor (Homo sapiens), P35462; D3R DiscoveRx beta-arrestin cells, luminescence, 90 min; max activation, %; hit rate 0.58% among 410,000; in the data active means max activation above about 30%; further: 0% is about no effect
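Agonist mode: compounds and dopamine controls were applied to plated cells for 90 min at 37 degrees C after an overnight attachment at 1500 cells/well. Luminescent read-out followed 30 - 60 minutes at room temperature with DiscoveRx detection reagent.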
D1 ag: Allosteric Agonists of the Human D1 Dopamine Receptor: qHTS. D(1A) dopamine receptor (Homo sapiens), P21728. HEK293 T-REx D1 cells, calcium flux, agonist mode. activation, % at 2 µM. hit rate 1% among 360,000. AID 504660, 2011; in the data active means activation above about 30%; further: 0% is about no effect
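Agonism was scored from calcium flux recorded over 180 s (1 read/s) after pintool compound addition, following a 10-cycle baseline. Cells were inducible force-coupled HEK293 TREx D1, plated overnight at 30 C and loaded with no-wash calcium dye.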
D1 PAM: Potentiators of Human D1 Dopamine Receptor: qHTS | hit rate 0.036% among 360,000 | AID 504651, 2011 | D(1A) dopamine receptor (Homo sapiens), P21728 | potentiation, % at 10 µM | HEK293 TREx D1 cells, calcium flux, dopamine EC20 potentiation; in the data active means potentiation above about 30%; further: 0% is about no effect
BCR signal inh: qHTS Assay to Find Inhibitors of Chronic Active B-Cell Receptor Signaling. Potency, µM (top dose mostly 46.1 µM), for the others: top-dose activity change, negative = inhibition, most hits filed as inhibitors. ABC-DLBCL IkBa-CBG/CBR reporter, luminescence ratio, 4 h. hit rate 0.05% among 340,000; active means well fitted inhibition curve with a large enough effect in the signal ratio, with a control signal flat, not every such curve was filed as active; inconclusive means small, poorly fitted or top-dose-only effect, or effect the other way, or a change in a side signal; the % refers to the signal ratio;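 further: potency means the concentration at half of the fitted maximal effect; plate controls were basal doxycycline-induced cells for no effect and cells given 10 µM MG132 for full effect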
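TMD8 ABC-DLBCL cells carrying doxycycline-inducible green luciferase fused to IkappaBalpha plus unfused red luciferase were exposed to compounds (up to 46 uM) for 4 hrs at 37C. Activity came from the overlap-corrected green/red luminescence ratio.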
DRD3 antagonist: qHTS of D3 Dopamine Receptor Antagonist: qHTS; D3R cells, DiscoveRx beta-arrestin luminescence, antagonist mode; hits give low values; hit rate 2.5% among 360,000; max response, negative = inhibition, %; D(3) dopamine receptor (Homo sapiens), P35462; in the data active means max response below about -50%; inconclusive means no clear call, values can overlap the other calls; further: on the % scale 0 is the no-effect control and ±100 the full control effect
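Cells expressing the human receptor were seeded at 1500 cells/well, incubated overnight at 37 degrees C in 5% CO2, then exposed to library compounds with dopamine controls for 90 minutes at 37 degrees C before luminescent detection.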
* = called active by the depositor; ? = inconclusive; nt = not tested or not shown. In the library only some 6% were active in any assay of this set; here they are far more common.

SMILES	D1 antagonist	D3 ag	D1 ag	D1 PAM	BCR signal inh	DRD3 antagonist
O=C(O)c1ccc2c(c1)C(=O)N(CCc1ccc(O)cc1)C2=O	13	nt	7	-4	?	nt
COCCOC1CCN(C(=O)c2cc(COc3ccc(-n4cncn4)cc3)on2)CC1	-4	1	5	2	-5%	-10
CCCCC(=O)Nc1nc2c(OC)cc([N+](=O)[O-])cc2s1	-34*	-6	2	-8	?	8
Cc1ccc(OCC(O)Cn2c(=N)n(CCN3CCCCC3)c3ccccc32)cc1 (stereo not given)	-5	-10	16	0	?	-63*
O=C(NNC1=NCCC1)c1cccc(Br)c1	10	-2	4	1	-1%	-58*
CCOc1ccc(NC(=O)c2cnn(-c3ccc(C)c(Cl)c3)c2C2CCNCC2)cc1	16	-1	1	-4	nt	nt
COc1ccc(C2CCCCCN2C(=O)C2CCN(S(=O)(=O)c3ccc(C)cc3)CC2)cc1 (stereo not given)	nt	3	nt	nt	nt	28
Cc1cc(C)cc(OCC(=O)N(C)CC(=O)Nc2ccc(N3CCOCC3)cc2)c1	5	-19	3	-4	?	-9
Cc1cc(NC(=O)CN2C(=O)c3cccnc3Sc3ccccc32)ccc1Br	11	4	1	-5	nt	nt
CCc1c(C(=O)NNC(=S)NCCc2ccccc2)csc1C	-3	-26	13	-4	-22%	-66*
Cc1ccc(OCC(=O)Nc2ccc(S(=O)(=O)Nc3ncccn3)cc2)c(C(C)(C)C)c1	-31*	-4	-3	2	nt	nt
CCOc1ccc(N=C(C)Nc2ccc(OCC)cc2)cc1	nt	-8	nt	nt	nt	nt
COc1cccc(NC(=O)C2CCCN(S(=O)(=O)c3cccc4cccnc34)C2)c1 (stereo not given)	-35*	0	1	-2	-9%	15
O=C(CN1C(=O)C(=O)N(CCC2=CCCCC2)C1=O)c1c[nH]c2ccccc12	nt	2	nt	nt	?	-52*
Cc1cc(C(=O)OCC(=O)NCCC(C)C)c2ccccc2n1	-47*	2	10	-4	2%	11
CCN(CC)C(=O)c1ccc(COc2ccc(Cl)c(C)c2)o1	-31*	10	8	-18	?	-21
NCCCC[C@H](NC(=O)[C@@H]1CCCN1C(=O)[C@@H]1CSSC[C@H](N)C(=O)N[C@@H](Cc2ccccc2)C(=O)N[C@@H](Cc2ccccc2)C(=O)N[C@@H](CCC(N)=O)C(=O)N[C@@H](CC(N)=O)C(=O)N1)C(=O)NCC(N)=O	nt	-2	nt	nt	nt	nt
COC(=O)C1=C(c2ccccc2)c2ccccc2S(=O)(=O)N1CC(=O)Nc1ccc(F)c(F)c1	-5	4	6	-1	nt	nt
COc1ccc(Cl)cc1NC(=O)CCS(=O)(=O)c1ccc(C)cc1	-13	-18	1	-6	9%	2
C=C(CC[C@@H](O)C(C)(C)O)[C@H]1CC[C@]2(C)[C@@H]1CCC1[C@@]3(C)CCC(=O)C(C)(C)C3CC[C@]12C (stereo not given in full)	nt	43*	nt	nt	5%	19
O=C(CCCN1C(=O)/C(=C\c2ccccc2)SC1=S)N1CCOCC1	nt	-8	nt	nt	?	-15
CCCCCn1nc(C(=O)OCc2nnc(-c3ccccc3)o2)c2ccccc2c1=O	-2	6	2	-1	7%	3
CCc1ccc(NC(=S)NCc2cccnc2)cc1	3	2	1	-2	1%	-6
CCc1ccc(CNC(=O)c2c(C)oc3ncn(CC(C)C)c(=O)c23)cc1	6	3	10	7	nt	nt
O=C(OCc1ccccc1)N1CCC2CC1c1ccc(/C=C/CCCCl)cc12 (stereo not given)	nt	-7	nt	nt	nt	-22
SMILES	D1 antagonist	D3 ag	D1 ag	D1 PAM	BCR signal inh	DRD3 antagonist
O=C1C(Cl)=C(NC(=O)c2ccccc2)C(=O)C(Cl)=C1NC(=O)c1ccccc1	-1	-37	1	-4	?	-71*
O=S1(=O)N=C(N/N=C/c2cccs2)c2ccccc21	-31*	2	3	-5	1%	-2
Cc1ccc(C)c(OCC(=O)Nc2ccc(N3CCOCC3)cc2)c1	0	7	6	-2	-11%	0
CN(C)C(=O)c1ccc2c(c1[N+](=O)[O-])C(=O)c1ccccc1C2=O	12	-9	3	11	?	?
O=C(NNc1ccccn1)C(c1ccccc1)c1ccccc1	-15	6	3	0	0%	17
CC(=O)N1CCC2(CC1)OC(=O)C(C)=C2C(=O)Nc1cc(C)ccc1C	9	2	-2	6	nt	nt
COc1cccc(-n2nnc3c(=O)n(C/C=C/c4ccccc4)cnc32)c1	-41*	-2	0	-10	-1%	-14
CCc1ccccc1NC(=O)CSc1nncn2c1cc1oc(C)cc12	3	3	6	-7	nt	nt
CC1CC(C)CN(c2ccc(-n3cnnn3)cc2[N+](=O)[O-])C1 (stereo not given)	10	1	1	-5	2%	-26
Cc1onc(-c2c(F)cccc2Cl)c1C(=O)O/N=C(\N)c1ccc([N+](=O)[O-])o1	0	33*	0	-1	8%	8
CCOc1cc(S(=O)(=O)Nc2ncn[nH]2)ccc1Br	-52*	-16	2	-5	0%	-1
C/C(=N\NC(=O)Cn1nc(C)c([N+](=O)[O-])c1C)c1ccc(Cl)s1	18	-2	6	18	-2%	-62*
CCCCCn1c(=O)c(F)cn(Cc2ccc(OC)c([N+](=O)[O-])c2)c1=O	8	-1	1	-1	-9%	-2
O=C(Nc1nc(-c2cccnc2)cs1)c1cccc([N+](=O)[O-])c1	0	4	1	3	?	10
CCOc1ccc(N(CC(=O)Nc2cccc(OC)c2)S(=O)(=O)c2c(C)noc2C)cc1	39	4	5	-7	?	11
Cc1ccc(NC(=O)Cc2cccs2)cc1Cl	-12	3	-1	1	?	19
COc1ccc(CC(N)c2csc(NC(=O)Nc3ccccc3C(C)C)n2)cc1 (stereo not given)	nt	-13	nt	nt	nt	-55*
COc1ccc(-n2nc3cc(C)c(NC(=O)COc4cccc(C)c4)cc3n2)cc1	7	6	-1	-1	nt	nt
O=C(NOC[C@H](O)CO)c1ccc(F)c(F)c1Nc1ccc(I)cc1F	nt	6	nt	nt	nt	nt
Cc1ccc2ccc3cc(C(=O)Nc4ccc(C)c(F)c4)nc3c2[nH]1	-6	5	1	-8	nt	nt
CCCCCCCCC#Cc1nc(C)ccc1OC	nt	65*	nt	nt	?	15
Cc1cccc(Nc2nc(N)nc(CN3CCN(c4ccccc4F)CC3)n2)c1	nt	1	nt	nt	nt	-53*
